From publication PMC5540273 (PLoS ONE, 2017)
Where two headings read alike, the source gives them in different places.

Columns and labels:
FYN = details: concentration: 1 μM,replicates: in singlicate; n = 1
GAK = details: concentration: 1 μM,replicates: in singlicate; n = 1
GCN2(Kin.Dom.2,S808G) = tested on: T1, GCN2(Kin.Dom.2,S808G); details: concentration: 1 μM,replicates: in singlicate; n = 1
T1 construct: gene EIF2AK4

GRK1 = details: concentration: 1 μM,replicates: in singlicate; n = 1
GRK2 = tested on: T2, GRK2; details: concentration: 1 μM,replicates: in singlicate; n = 1
T2 construct: gene ADRBK1

GRK3 = tested on: T3, GRK3; details: concentration: 1 μM,replicates: in singlicate; n = 1
T3 construct: gene ADRBK2

GRK4 = details: concentration: 1 μM,replicates: in singlicate; n = 1
GRK7 = details: concentration: 1 μM,replicates: in singlicate; n = 1
GSK3A = details: concentration: 1 μM,replicates: in singlicate; n = 1
GSK3B = details: n = 1
HASPIN = tested on: T4, HASPIN; details: concentration: 1 μM,replicates: in singlicate; n = 1
T4 construct: gene GSG2

HCK = details: concentration: 1 μM,replicates: in singlicate; n = 1
HIPK1 = details: concentration: 1 μM,replicates: in singlicate; n = 1
HIPK2 = details: concentration: 1 μM,replicates: in singlicate; n = 1
HIPK3 = details: concentration: 1 μM,replicates: in singlicate; n = 1
HIPK4 = details: concentration: 1 μM,replicates: in singlicate; n = 1
HPK1 = details: concentration: 1 μM,replicates: in singlicate; n = 1
HUNK = details: concentration: 1 μM,replicates: in singlicate; n = 1
ICK = details: concentration: 1 μM,replicates: in singlicate; n = 1
IGF1R = details: concentration: 1 μM,replicates: in singlicate; n = 1
[1] = concentration: 1 μM,replicates: in singlicate
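Note: KINOMEscan kinase panel screen.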

COC(=O)c1cccc(NC(=O)NC2CCN(c3ccnc(Nc4cc(OC)c(OC)c(OC)c4)n3)C2)c1 (centres unmarked) [GSK1379767]
%Inh (FYN): 9%
%Inh (GAK): 27%
%Inh (GCN2(Kin.Dom.2,S808G)): 0%
%Inh (GRK1): 13%
%Inh (GRK2): 0%
%Inh (GRK3): 49%
%Inh (GRK4): 0%
%Inh (GRK7): 0%
%Inh (GSK3A): 2%
%Inh (GSK3B; [1]): 0%
%Inh (HASPIN): 15%
%Inh (HCK): 5%
%Inh (HIPK1): 0%
%Inh (HIPK2): 0%
%Inh (HIPK3): 6%
%Inh (HIPK4): 0%
%Inh (HPK1): 72%
%Inh (HUNK): 0%
%Inh (ICK): 0%
%Inh (IGF1R): 3%

Nc1nccc(-c2ccc3c(N)n[nH]c3c2)n1 [GSK1034945]
%Inh (FYN): 32%
%Inh (GAK): 15%
%Inh (GCN2(Kin.Dom.2,S808G)): 0%
%Inh (GRK1): 100%
%Inh (GRK2): 0%
%Inh (GRK3): 40%
%Inh (GRK4): 52%
%Inh (GRK7): 0%
%Inh (GSK3A): 0%
%Inh (GSK3B; [1]): 19%
%Inh (HASPIN): 90.5%
%Inh (HCK): 0%
%Inh (HIPK1): 0%
%Inh (HIPK2): 0%
%Inh (HIPK3): 34%
%Inh (HIPK4): 34%
%Inh (HPK1): 52%
%Inh (HUNK): 0%
%Inh (ICK): 0%
%Inh (IGF1R): 0%

COc1ccc(Nc2nccc(N3CCC(NC(=O)c4cccc(C#N)c4)C3)n2)cc1 (centres unmarked) [GSK1379730]
%Inh (FYN): 0%
%Inh (GAK): 0%
%Inh (GCN2(Kin.Dom.2,S808G)): 2%
%Inh (GRK1): 0%
%Inh (GRK2): 3%
%Inh (GRK3): 8%
%Inh (GRK4): 0%
%Inh (GRK7): 0%
%Inh (GSK3A): 0%
%Inh (GSK3B; [1]): 13%
%Inh (HASPIN): 6%
%Inh (HCK): 5%
%Inh (HIPK1): 0%
%Inh (HIPK2): 0%
%Inh (HIPK3): 0%
%Inh (HIPK4): 2%
%Inh (HPK1): 42%
%Inh (HUNK): 0%
%Inh (ICK): 0%
%Inh (IGF1R): 0%

COC(=O)c1cccc(NC(=O)NC2CCN(c3ccnc(NCc4ccc(F)cc4)n3)CC2)c1 [GSK1379860]
%Inh (FYN): 10%
%Inh (GAK): 0%
%Inh (GCN2(Kin.Dom.2,S808G)): 0%
%Inh (GRK1): 0%
%Inh (GRK2): 0%
%Inh (GRK3): 38%
%Inh (GRK4): 0%
%Inh (GRK7): 0%
%Inh (GSK3A): 6%
%Inh (GSK3B; [1]): 8%
%Inh (HASPIN): 17%
%Inh (HCK): 35%
%Inh (HIPK1): 0%
%Inh (HIPK2): 47%
%Inh (HIPK3): 10%
%Inh (HIPK4): 0%
%Inh (HPK1): 24%
%Inh (HUNK): 0%
%Inh (ICK): 0%
%Inh (IGF1R): 0%

CCCC(=O)Nc1n[nH]c2ncccc12 [SB-601436]
%Inh (FYN): 0%
%Inh (GAK): 0%
%Inh (GCN2(Kin.Dom.2,S808G)): 0%
%Inh (GRK1): 13%
%Inh (GRK2): 0%
%Inh (GRK3): 0%
%Inh (GRK4): 0%
%Inh (GRK7): 11%
%Inh (GSK3A): 38%
%Inh (GSK3B; 1 µM): 9%
%Inh (HASPIN): 29%
%Inh (HCK): 0%
%Inh (HIPK1): 20%
%Inh (HIPK2): 0%
%Inh (HIPK3): 0%
%Inh (HIPK4): 0%
%Inh (HPK1): 6%
%Inh (HUNK): 28%
%Inh (ICK): 7%
%Inh (IGF1R): 0%

O=C(Nc1n[nH]c2cc(-c3ccco3)ccc12)C1CC1 [SB-737447]
%Inh (FYN): 0%
%Inh (GAK): 5%
%Inh (GCN2(Kin.Dom.2,S808G)): 25%
%Inh (GRK1): 23%
%Inh (GRK2): 0%
%Inh (GRK3): 0%
%Inh (GRK4): 68%
%Inh (GRK7): 3%
%Inh (GSK3A): 96.2%
%Inh (GSK3B; [1]): 66%
%Inh (HASPIN): 0%
%Inh (HCK): 5%
%Inh (HIPK1): 39%
%Inh (HIPK2): 50%
%Inh (HIPK3): 31%
%Inh (HIPK4): 6%
%Inh (HPK1): 3%
%Inh (HUNK): 0%
%Inh (ICK): 66%
%Inh (IGF1R): 0%

CC(=O)Nc1ccc(-c2cc3ncnc(SCC(=O)O)c3s2)cc1
%Inh (FYN): 0%
%Inh (GAK): 59%
%Inh (GCN2(Kin.Dom.2,S808G)): 0%
%Inh (GRK1): 0%
%Inh (GRK2): 11%
%Inh (GRK3): 19%
%Inh (GRK4): 6%
%Inh (GRK7): 0%
%Inh (GSK3A): 0%
%Inh (GSK3B; [1]): 3%
%Inh (HASPIN): 13%
%Inh (HCK): 15%
%Inh (HIPK1): 96.7%
%Inh (HIPK2): 97.5%
%Inh (HIPK3): 95.1%
%Inh (HIPK4): 95.6%
%Inh (HPK1): 11%
%Inh (HUNK): 0%
%Inh (ICK): 60%
%Inh (IGF1R): 0%

CN(c1ccc2c(c1)nc(NCc1ccc(F)cc1)n2C)c1ccnc(Nc2ccc(CS(C)(=O)=O)cc2)n1.Cl [GW813244]
%Inh (FYN): 74%
%Inh (GAK): 15%
%Inh (GCN2(Kin.Dom.2,S808G)): 68%
%Inh (GRK1): 27%
%Inh (GRK2): 0%
%Inh (GRK3): 0%
%Inh (GRK4): 0%
%Inh (GRK7): 0%
%Inh (GSK3A): 14%
%Inh (GSK3B; [1]): 11%
%Inh (HASPIN): 28%
%Inh (HCK): 47%
%Inh (HIPK1): 53%
%Inh (HIPK2): 25%
%Inh (HIPK3): 47%
%Inh (HIPK4): 79%
%Inh (HPK1): 60%
%Inh (HUNK): 5%
%Inh (ICK): 7%
%Inh (IGF1R): 13%

Cc1n[nH]c2cc(Nc3ccnc(Nc4cccc(CN5CCOCC5)c4)n3)ccc12 [GW682569]
%Inh (FYN): 75%
%Inh (GAK): 74%
%Inh (GCN2(Kin.Dom.2,S808G)): 39%
%Inh (GRK1): 5%
%Inh (GRK2): 31%
%Inh (GRK3): 24%
%Inh (GRK4): 64%
%Inh (GRK7): 0%
%Inh (GSK3A): 0%
%Inh (GSK3B; [1]): 15%
%Inh (HASPIN): 20%
%Inh (HCK): 25%
%Inh (HIPK1): 0%
%Inh (HIPK2): 0%
%Inh (HIPK3): 26%
%Inh (HIPK4): 3%
%Inh (HPK1): 24%
%Inh (HUNK): 0%
%Inh (ICK): 0%
%Inh (IGF1R): 0%

c1ccc(Oc2ccc(Nc3ccnc4ccc(-c5ccccn5)cc34)cc2)cc1 [GW407034]
%Inh (FYN): 62%
%Inh (GAK): 17%
%Inh (GCN2(Kin.Dom.2,S808G)): 1%
%Inh (GRK1): 0%
%Inh (GRK2): 0%
%Inh (GRK3): 46%
%Inh (GRK4): 16%
%Inh (GRK7): 0%
%Inh (GSK3A): 7%
%Inh (GSK3B; [1]): 9%
%Inh (HASPIN): 0%
%Inh (HCK): 71%
%Inh (HIPK1): 0%
%Inh (HIPK2): 0%
%Inh (HIPK3): 0%
%Inh (HIPK4): 0%
%Inh (HPK1): 25%
%Inh (HUNK): 0%
%Inh (ICK): 16%
%Inh (IGF1R): 5%
